Measurements taken from article PMC5700166.
Residue numbers refer to the chain shown, from its start.

How the values were obtained:
Experiment in all cases: protein-binding microarray (PBM); PBM: ~300 nM protein, 6 mM HEPES pH 7.8, 80 mM KCl, 0.5 mM EDTA, 0.5 mM EGTA, 6% glycerol, 35 ng/ul poly-dIdC, 1% milk, 1 h, room temperature; Ap Aiptasia and Nv Nematostella (sea anemones) / Co Capsaspora / Aq Amphimedon (sponge) / Dm Drosophila / Hu human; RHD is the Rel homology domain; high values mean tight binding
Details in all cases: dsDNA, one strand shown
GST-Ap-NF-kB RHD = target: T1, GST-Ap-NF-kB RHD (Exaiptasia pallida (Aiptasia), UniProt A0A913YAJ5 2-422)
T1 sequence: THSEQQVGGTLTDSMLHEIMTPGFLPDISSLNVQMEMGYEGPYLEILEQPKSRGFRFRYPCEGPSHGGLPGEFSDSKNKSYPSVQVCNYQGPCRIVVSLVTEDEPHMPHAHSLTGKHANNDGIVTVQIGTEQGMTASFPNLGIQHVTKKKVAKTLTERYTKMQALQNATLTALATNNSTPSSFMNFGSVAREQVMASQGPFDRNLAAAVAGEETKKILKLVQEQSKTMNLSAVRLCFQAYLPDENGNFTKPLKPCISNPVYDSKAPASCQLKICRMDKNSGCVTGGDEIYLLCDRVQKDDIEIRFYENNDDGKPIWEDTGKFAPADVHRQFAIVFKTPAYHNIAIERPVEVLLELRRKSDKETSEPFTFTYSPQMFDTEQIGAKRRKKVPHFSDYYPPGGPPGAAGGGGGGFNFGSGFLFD

[1] = target: T2, GST-Nv-NF-kB (Cys allele) (Nematostella vectensis, UniProt E5G601 2-411)
T2 sequence: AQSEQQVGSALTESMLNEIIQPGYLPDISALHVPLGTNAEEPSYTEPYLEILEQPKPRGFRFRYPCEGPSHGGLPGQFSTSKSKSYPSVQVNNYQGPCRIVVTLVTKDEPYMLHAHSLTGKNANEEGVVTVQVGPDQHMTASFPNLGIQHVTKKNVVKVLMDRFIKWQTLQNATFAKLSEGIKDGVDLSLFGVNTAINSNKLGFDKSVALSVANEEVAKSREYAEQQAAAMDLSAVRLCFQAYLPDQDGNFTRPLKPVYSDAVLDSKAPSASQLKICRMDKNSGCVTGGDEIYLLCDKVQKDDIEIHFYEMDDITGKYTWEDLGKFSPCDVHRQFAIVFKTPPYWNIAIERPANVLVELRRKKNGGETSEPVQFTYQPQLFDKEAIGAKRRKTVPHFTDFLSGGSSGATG

GST-Co-NF-kB = target: T3, GST-Co-NF-kB (Capsaspora owczarzaki, UniProt F1ARL5 200-546)
T3 sequence: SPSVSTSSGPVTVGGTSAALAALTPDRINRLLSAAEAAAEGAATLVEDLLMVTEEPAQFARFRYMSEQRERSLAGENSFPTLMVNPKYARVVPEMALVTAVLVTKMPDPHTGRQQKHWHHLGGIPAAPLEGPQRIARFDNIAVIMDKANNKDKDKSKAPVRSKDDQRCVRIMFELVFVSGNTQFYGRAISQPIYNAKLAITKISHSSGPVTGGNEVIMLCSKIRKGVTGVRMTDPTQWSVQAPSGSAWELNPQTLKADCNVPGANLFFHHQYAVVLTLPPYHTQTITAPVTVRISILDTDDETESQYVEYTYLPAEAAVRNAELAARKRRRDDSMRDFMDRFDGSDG

GST-Aq-NF-kB = target: T4, GST-Aq-NF-kB (Amphimedon queenslandica, UniProt A9Y5G7 2-389)
T4 sequence: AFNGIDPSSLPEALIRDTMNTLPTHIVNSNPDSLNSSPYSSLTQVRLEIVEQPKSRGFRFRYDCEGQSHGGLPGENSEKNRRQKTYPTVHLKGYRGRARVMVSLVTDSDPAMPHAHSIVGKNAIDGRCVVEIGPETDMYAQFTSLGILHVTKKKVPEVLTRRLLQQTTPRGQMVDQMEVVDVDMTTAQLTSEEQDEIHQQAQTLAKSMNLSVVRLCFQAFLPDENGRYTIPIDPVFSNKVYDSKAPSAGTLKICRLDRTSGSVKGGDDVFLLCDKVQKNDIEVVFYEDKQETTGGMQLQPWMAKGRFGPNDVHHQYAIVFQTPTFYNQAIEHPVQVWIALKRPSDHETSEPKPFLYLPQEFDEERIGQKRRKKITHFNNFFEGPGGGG

[2] = target: T5, GST-Nv-NF-kB (Ser allele) (Nematostella vectensis, UniProt A7UNT2 2-411)
T5 sequence: T2 sequence with Q21R, C66S, S207N, E215Q, V217A, E225K, A268E, D399E

GST-Dm-Relish = target: T6, GST-Dm-Relish (Drosophila melanogaster, UniProt Q94527 99-473)
T6 sequence: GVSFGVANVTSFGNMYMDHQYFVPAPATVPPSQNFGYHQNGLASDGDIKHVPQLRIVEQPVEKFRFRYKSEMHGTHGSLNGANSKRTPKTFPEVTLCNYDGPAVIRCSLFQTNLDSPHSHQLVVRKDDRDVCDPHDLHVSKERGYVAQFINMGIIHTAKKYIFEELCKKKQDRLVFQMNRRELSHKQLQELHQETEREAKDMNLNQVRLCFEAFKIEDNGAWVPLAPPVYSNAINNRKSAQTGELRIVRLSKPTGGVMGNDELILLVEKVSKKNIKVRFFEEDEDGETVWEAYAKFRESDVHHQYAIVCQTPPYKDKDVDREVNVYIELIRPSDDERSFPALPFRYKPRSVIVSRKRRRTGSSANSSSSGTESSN

Row | Sequence | binding signal (GST-Ap-NF-kB RHD) [z-score] | binding signal [1] [z-score] | binding signal (GST-Co-NF-kB) [z-score] | binding signal (GST-Aq-NF-kB) [z-score] | binding signal [2] [z-score] | binding signal (GST-Dm-Relish) [z-score]
1 | CCGATTAACATCACCAGTTTCCCTGATGTTAATCGGGTCTTGATTCGCTTGACGCTGCTG | 2.66 | 3.06 | 3.09 | 2.6 |  | 
2 | CCGATTAACATCACGGTAATCCCTGATGTTAATCGGGTCTTGATTCGCTTGACGCTGCTG | 4.31 | 1.91 |  | 4.77 | 1.84 | 5.6
3 | CCGATTAACATCAAAAAACTACCTGATGTTAATCGGGTCTTGATTCGCTTGACGCTGCTG | 2.29 | 3 |  | 3.57 | 7.62 | 6.2
4 | CCGATTAACATCAGGAAAGTACCTGATGTTAATCGGGTCTTGATTCGCTTGACGCTGCTG | 3.4 | 5.99 |  | 6.27 | 8.2 | 8.08
5 | CCGATTAACATCAGGGAAAATCATGATGTTAATCGGGTCTTGATTCGCTTGACGCTGCTG | 3.91 | 5.72 | 4.62 | 5.1 | 7.02 | 1.46
6 | CCGATTAACATCAACATGGGAAATGATGTTAATCGGGTCTTGATTCGCTTGACGCTGCTG | 1.54 | 2.51 | 1.82 | 1.66 |  | 
7 | CCGATTAACATCAGGGGAAAGCATGATGTTAATCGGGTCTTGATTCGCTTGACGCTGCTG | 5.49 | 6.83 | 6.79 | 4.54 | 8.3 | 2.4
8 | CCGATTAACATCAGGGGATTAAATGATGTTAATCGGGTCTTGATTCGCTTGACGCTGCTG | 4.91 | 6.29 | 3.71 | 5.21 | 7.01 | 5.28
9 | CCGATTAACATCACCCAGTTCCCTGATGTTAATCGGGTCTTGATTCGCTTGACGCTGCTG | 1.22 | 1.21 | 1.44 | 1.7 |  | 
10 | CCGATTAACATCAGGGAAGGACCTGATGTTAATCGGGTCTTGATTCGCTTGACGCTGCTG | 1.78 | 2.28 |  | 3.91 | 1.09 | 4.44
11 | CCGATTAACATCACGCCCCCCCCTGATGTTAATCGGGTCTTGATTCGCTTGACGCTGCTG | 5.3 | 4.2 | 3.87 | 4.89 | 4.8 | 4.72
12 | CCGATTAACATCAGGGAAACTACTGATGTTAATCGGGTCTTGATTCGCTTGACGCTGCTG | 3.54 | 4.2 | 3.89 | 5.64 | 4.47 | 5.85
13 | CCGATTAACATCAGACATTCCCATGATGTTAATCGGGTCTTGATTCGCTTGACGCTGCTG | 1.46 | 2.27 | 1.37 | 2.26 |  | 
14 | CCGATTAACATCAACTTTCCCAGTGATGTTAATCGGGTCTTGATTCGCTTGACGCTGCTG | 1.05 | 2 | 3.84 | 3.06 |  | 
15 | CCGATTAACATCACATGGGAAACTGATGTTAATCGGGTCTTGATTCGCTTGACGCTGCTG | 1.24 | 2.14 | 2.48 | 1.58 |  | 
16 | CCGATTAACATCAACTGGGAAAATGATGTTAATCGGGTCTTGATTCGCTTGACGCTGCTG | 1.66 | 3.04 | 3.52 | 1.65 |  | 

Row | Sequence | binding signal (GST-Ap-NF-kB RHD) [z-score] | binding signal [1] [z-score] | binding signal (GST-Co-NF-kB) [z-score] | binding signal (GST-Aq-NF-kB) [z-score] | binding signal [2] [z-score] | binding signal (GST-Dm-Relish) [z-score]
17 | CCGATTAACATCAGAATCTCCCATGATGTTAATCGGGTCTTGATTCGCTTGACGCTGCTG | 1.74 | 2.74 | 1.64 | 2.73 |  | 
18 | CCGATTAACATCACTCCCTAAAATGATGTTAATCGGGTCTTGATTCGCTTGACGCTGCTG | 1.35 | 2.35 | 1.22 | 3.48 |  | 
19 | CCGATTAACATCATGCCCGGGAATGATGTTAATCGGGTCTTGATTCGCTTGACGCTGCTG | 1.55 | 1.27 | 3.51 | 2.72 |  | 
20 | CCGATTAACATCAATTCCCGTACTGATGTTAATCGGGTCTTGATTCGCTTGACGCTGCTG | 1.81 | 2.92 | 2.55 | 2.81 |  | 
21 | CCGATTAACATCAAATGTGGGAATGATGTTAATCGGGTCTTGATTCGCTTGACGCTGCTG | 1.11 | 1.53 | 3.07 | 2.21 |  | 
22 | CCGATTAACATCATTTCCCTTGATGATGTTAATCGGGTCTTGATTCGCTTGACGCTGCTG | 1.97 | 4.19 | 1.95 | 3.49 |  | 
23 | CCGATTAACATCATGGGGACGACTGATGTTAATCGGGTCTTGATTCGCTTGACGCTGCTG | 3.56 | 3.19 | 2.39 | 2.64 |  | 
24 | CCGATTAACATCAATTTACCCACTGATGTTAATCGGGTCTTGATTCGCTTGACGCTGCTG | 1.67 | 1.68 | 2.34 | 1.45 |  | 
25 | CCGATTAACATCATGATGGGAAATGATGTTAATCGGGTCTTGATTCGCTTGACGCTGCTG | 1.17 | 2.84 | 1.71 | 1.64 |  | 
26 | CCGATTAACATCACCCACTTCCCTGATGTTAATCGGGTCTTGATTCGCTTGACGCTGCTG | 1.06 | 1.67 | 1.4 | 1.65 |  | 
27 | CCGATTAACATCAGACTGGGAAATGATGTTAATCGGGTCTTGATTCGCTTGACGCTGCTG | 1.4 | 1.92 | 3.05 | 1.18 |  | 
28 | CCGATTAACATCAGAGTTTCCCATGATGTTAATCGGGTCTTGATTCGCTTGACGCTGCTG | 3.08 | 3.42 | 3.76 | 3.07 |  | 
29 | CCGATTAACATCATGTTGGGAAATGATGTTAATCGGGTCTTGATTCGCTTGACGCTGCTG | 1.02 | 2.29 | 2.51 | 1.2 |  | 
30 | CCGATTAACATCATGGTGGGAAATGATGTTAATCGGGTCTTGATTCGCTTGACGCTGCTG | 1.25 | 2.69 | 2.94 | 1.9 |  | 
31 | CCGATTAACATCAACTCGGGAAATGATGTTAATCGGGTCTTGATTCGCTTGACGCTGCTG | 1.08 | 2.75 | 3.32 | 1.73 |  | 
